Test results reported in PubChem BioAssay AID489008 (National Center for Advancing Translational Sciences (NCATS), 2010).
Inconclusive results are not listed. The source made the active and inactive calls. Calls come from the whole dose curve; as a rule, active = well fitted inhibition curve with a large enough effect; inconclusive = small, poorly fitted or top-dose-only effect; inactive = flat fitted curve, though single readings scatter.

molecular target: Ferritin light chain (Equus caballus) (UniProt P02791); experiment: Confirmation Assay for Identification of Novel General Anesthetics; details: apoferritin 1-aminoanthracene fluorescence displacement; note: nearly all actives have a fitted effect of over 40% in size
Text: Anesthetic development has remained a largely empirical process. There are growing concerns about the cognitive effects of known general anesthetics and acceleration of the onset of neurodegenerative disease. The compounds' toxicity and multiple specific binding targets in the mammalian brain [4] has made them less attractive as drug leads. In this assay, a GABAergic mimetic model system, apoferritin and a profluorescent 1-aminoanthracene ligand (1-AMA), was used to construct a competitive binding assay for identification of novel general anesthetics. The assay was validated for 1-AMA using other known anesthetics, such as isoflurane (CID:3763) and propofol (CID: 4943), [6]. This particular BioAssay is a confirmation of followup compounds from primary screen AID:485281.
[1] S.L. Bianchi, T. Tran, C. Liu, S. Lin, Y. Li, J.M. Keller, R.G. Eckenhoff, and M.F. Eckenhoff, Brain and behavior changes in 12-month-old Tg2576 and nontransgenic mice exposed to anesthetics. Neurobiol Aging 29 (2008) 1002-10.
[2] Z. Xie, Y. Dong, U. Maeda, R.D. Moir, W. Xia, D.J. Culley, G. Crosby, and R.E. Tanzi, The inhalation anesthetic isoflurane induces a vicious cycle of apoptosis and amyloid beta-protein accumulation. J Neurosci 27 (2007) 1247-54.
[3] P. Honegger, and J.M. Matthieu, Selective toxicity of the general anesthetic propofol for GABAergic neurons in rat brain cell cultures. J Neurosci Res 45 (1996) 631-6.
[4] M.F. Eckenhoff, K. Chan, and R.G. Eckenhoff, Multiple specific binding targets for inhaled anesthetics in the mammalian brain. J Pharmacol Exp Ther 300 (2002) 172-9.
[5] C.A. Butts, J. Xi, G. Brannigan, A.A. Saad, S.P. Venkatachalan, R.A. Pearce, M.L. Klein, R.G. Eckenhoff, and I.J. Dmochowski, Identification of a fluorescent general anesthetic, 1-aminoanthracene. Proc Natl Acad Sci U S A 106 (2009) 6501-6.
[6] W.A. Lea, J. Xi, A. Jadhav, L. Lu, C.P. Austin, A. Simeonov, and R.G. Eckenhoff, A high-throughput approach for identification of novel general anesthetics. PLoS One 4 (2009) e7150.
Source: NIH Chemical Genomics Center [NCGC]
Assay Submitter: Roderic Eckenhoff, University of Pennsylvania
Screening Center PI: Christopher P. Austin, NIH
Probe Development: NIH Chemical Genomics Center [NCGC]
Three uL of reagents (free 1-AMA (50% saturated solution of 1-aminoanthracene
in PBS) in columns 3, 4 as negative control and 1-AMA/apoferritin mixture (10 uM horse-spleen apoferritin in 50% saturated 1-aminoanthracene in PBS) in columns 1, 2, 5-48) was dispensed into 1536-well Greiner black assay plates. Compounds (23 nL) were transferred via Kalypsys pintool equipped with 1,536-pin array (10 nL slotted pins, V&P Scientific, San Diego, CA). Titration of the positive control, propofol, were delivered via pin transfer from separate control plates to the 2nd column of each assay plate. The starting concentration of the control, dissolved in DMSO, was at 160 mM, followed by two-fold dilution points in duplicate, for a total of 16 concentrations. The plates were incubated for 10 min at room temperature, and then read on an EnVision HTS multilabel reader (Perkin-Elmer, Waltham, MA) (end point read, 3 min/plate) using Fura2 BFP excitation filter (380 nm, bandwidth 10 nm) and fluorescein emission filter (535 nm, bandwidth 25 nm) set. A LANCE/DELFIA dichroic mirror with a cutoff wavelength at 400 nm was used to maximize signal accuracy and strength. Vehicle-only plates, with DMSO being pin-transferred to the entire column 5-48 compound area, were inserted uniformly at the beginning and the end of each library in order to monitor for and record any shifts in the background. Activity was computed as the normalized fluorescence response relative to free 1-AMA and 1-AMA/apoferritin complex values. Concentration-effect relationships were derived by using curve fitting algorithms developed in-house (http://ncgc.nih.gov/pub/openhts/). […]
Potency is the fitted concentration of half-maximal effect.

Ferritin light chain (Equus caballus), sequence (P02791 2-175 limits assumed): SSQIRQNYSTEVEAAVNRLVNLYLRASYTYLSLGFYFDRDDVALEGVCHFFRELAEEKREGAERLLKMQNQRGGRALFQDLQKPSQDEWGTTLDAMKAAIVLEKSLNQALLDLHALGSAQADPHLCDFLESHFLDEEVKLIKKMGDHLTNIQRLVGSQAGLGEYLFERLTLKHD

Potency, active:
COc1ccc(/C=N/NC(=O)CC(=O)NC2CCCCC2)cc1 6.31 µM
O=C(COC(=O)c1ccccn1)NC12CC3CC(CC(C3)C1)C2 7.94 µM
Oc1ccc(Cc2ncc(C(F)(F)F)cc2Cl)cc1 15.8 µM
CC1CCCN(C(=O)Nc2ccc(Br)cc2Cl)C1 (stereo not given) 28.2 µM
Cc1ccc(NCc2ccccc2)cc1 10 µM
O=C(CCl)Nc1ccc(N2CCCCCC2)cc1 15.8 µM
CC(=O)Nc1ccc(NCc2ccc(C)s2)cc1 17.8 µM
CCOC(=O)c1c(C(C)(C)C)oc2ccc(O)cc12 39.8 µM
COc1ccc(CNc2ccc(C)c(C)c2)cc1 15.8 µM
O=C(Nc1ccc(F)c(Cl)c1)N1CCCCCC1 7.94 µM
O=C1c2ccsc2SCCN1Cc1ccc(Cl)cc1Cl 15.8 µM
CCN(CC)C(=S)SCC(=O)c1ccccc1 28.2 µM
O=C(CCN1CCN(CCO)CC1)Nc1ccc(C2CCCC2)cc1 31.6 µM
COC(=O)c1ccc(/C=N/NC(=O)CC(=O)NC2CCCCC2)cc1 7.08 µM
Cc1cc(C)n2nc(CC(=O)NC3CCCCCC3)nc2n1 8.91 µM
CN(C)c1ccc(C(=S)N2CCCCCC2)cc1 25.1 µM
CC1CCCC(NC(=O)COC(=O)CCc2ccccc2)C1C (stereo not given) 25.1 µM
CC(C)(C)c1ccc(OCCC(=O)NC2=NCCS2)cc1 20 µM
CCc1c(O)nc(SC2CC(=O)N(c3ccccc3)C2=O)[nH]c1=O (stereo not given) 31.6 µM
Cc1ccc(-c2ccc(=O)n(CC(=O)NCCc3ccccc3)n2)cc1 6.31 µM
Cc1ccc(SCC(=O)N2N=CCC2c2ccccc2)cc1 (stereo not given) 15.8 µM
CCN(CC)CC(=O)Nc1c(C)cc(C(C)(C)C)cc1C 12.6 µM
Cc1cc(C)cc(Oc2ccccc2CO)c1 14.1 µM
O=C(NC12CC3CC(CC(C3)C1)C2)c1ccco1 14.1 µM
Fc1ccccc1CNc1ccc(Cl)cc1 11.2 µM
Cc1cccc(S(=O)(=O)NCCc2ccccc2)c1 14.1 µM
O=C(CCSc1ccccc1)NC(=O)COC(=O)C1CCCCC1 35.5 µM
Cc1ccc(O)c(N=Nc2ccccc2)n1 22.4 µM
CC(C)CCSc1nc2ccccc2[nH]1 15.8 µM
CCc1ccc(NC(=S)N2CCCCCCC2)cc1 14.1 µM
CCc1ccc(CNC(=O)Cn2nc(-c3ccccc3)ccc2=O)cc1 10 µM
COc1ccc(CNC(=O)CN2N=C(c3ccc(Cl)cc3)CCC2=O)cc1 20.7 µM
COc1ccccc1CC(=O)NC12CC3CC(CC(C3)C1)C2 12.6 µM
c1ccc(CCNc2nc3ccccc3s2)cc1 10 µM
O=C(OCC(=O)C12CC3CC(CC(C3)C1)C2)c1cccnc1 22.4 µM
O=C(NCc1ccccc1)Nc1cccn(Cc2ccccc2)c1=O 8.91 µM
Cc1csc(Nc2ccccc2)n1 35.5 µM
Cn1cc(Br)c(C(=O)NC2C3CC4CC(C3)CC2C4)n1 (stereo not given) 10 µM
CC(=O)c1cccc(NC(=O)CCC2CCCC2)c1 28.2 µM
Cc1ccc(CNc2ncnc3c2cnn3-c2ccc(C)cc2C)cc1 15.8 µM
